The text below walks through data of the supplement of paper PMC6555819.

The assay concerns VDR:RXRa (NR concentration 270 nM, RXRa partner concentration 90 nM). The assay is described as follows: PBM binding z-score (relative to random genomic background probes); higher = stronger binding; sequences stand for … in GC…GCGATTGACAGCGTAGAATGAAGG
As to the method:
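Protein-binding microarray (Agilent 4x180K custom design, double-stranded 60-nt probes: 5' GC cap, 34-nt variable region, 24-nt constant primer region; full probe sequence given). Purified or IVT nuclear receptor:RXRα heterodimers (3:1 NR:RXRα, mostly 270:90 nM) or homodimers were incubated for 1 h in PBS with 2% milk and no ligand, then detected with Alexa488 antibodies. Fluorescence from o1-orientation probes (~5 replicates averaged) was converted to z-scores against 500 random hg19 background probes. Variable regions are seed direct-repeat (DR0–DR5) sites, all their single-nucleotide variants and half-site ablations.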
With ACAGGCAGGTGAGTGAAGGTAACTCAGCTGGACG, the PBM binding z-score was -0.417.

CCTTACGGGTCACTCCAGGTTATGGCATCGGAGT showed a PBM binding z-score of 4.08.

ATATGTAGGTTATTGGGTCATTCAGTTTGCGCAT registered a PBM binding z-score of 4.55.

For the sequence CCTCGGAGGACAGAAGGTCAGAGTTGTCCGCTTT, the PBM binding z-score amounted to 1.12.

Turning to CCGACTGGGGCAAGGTTACCATCACGCACAGCCA, the PBM binding z-score is -0.00962.

On to CCTGCTAGGTGATGGTCAGCTAATCTACAGTATG, for which the PBM binding z-score is -0.759.

TCTCGGAAGACACGAAGGTCAGAGCTTTCCAGAG gave a PBM binding z-score of 1.08.

On to CTTACTGGGCCAAAAAGGTCATTGATGCCGATAA, for which the PBM binding z-score was determined as 4.92.

CGTCCAAGATCAGAGAGGTCAGTGAATGCCGAGT showed a PBM binding z-score of 3.82.

Sequence CGAACTAGGTCAGAACAGGACTGTGAAGGATGAT yielded a PBM binding z-score of 0.0454.

On to CATACAGGGTCAGCTAGGCCATAGTAGGGACGGC, for which the PBM binding z-score is 4.92.

Sequence CCTGCAAGGTCATGGTCAGCTAATCTACAGTATG registered a PBM binding z-score of 4.76.

CCGACTGGGGCAGAAAGGTTCCCATACCATCCGG: the PBM binding z-score is -0.573.

Sequence CCTACTGGGCCAAAAAGGTCATAGATGCCGATAA displayed a PBM binding z-score of 4.4.

For GCATATAGGTAATACATGGTGAAAGTCCGATTGT, the PBM binding z-score is -0.0137.

For GCTGCTAGGTCAGGCTGGTCAGCTAACGGGTACG, the PBM binding z-score came out at 0.677.

With CGTCAACGTTCAAGGTAACGTAACAGAAAGCAGC, the PBM binding z-score is -0.14.

Turning to CCTCGGAGGACAGAAGGTCAGAGATGTCCGCTTT, the PBM binding z-score was found to be 1.28.

On to ATCGGAAGGTCGACGAGGTGAGTATACACCGTTT, for which the PBM binding z-score was 3.87.

Take CTACCAAGGTGAACAAGGTCGTTGGTTACTATTC: the PBM binding z-score was determined as 5.92.

TGTCAAAGATCAAAGGTAACGTAAGTATCCACAC had a PBM binding z-score of 0.973.

The sequence TCTATTAGTTGATTGGGGCAACCGAAACAGCGGA came in with a PBM binding z-score of 0.952.

For the sequence CCGACTGGGGCATAAGATTACCATAAGCCAGCCC, the PBM binding z-score is -0.534.

On to TCTTGCAGATCAGCAGGTTAAGAAAGCTGGCCAA, for which the PBM binding z-score is -0.0921.

As to GCTGCTAGGTCAACTGATGGTCAGCTATAGCTCG, the PBM binding z-score was 1.82.

CCGACTGGGGCAAAAGGTTACCATAAGCCAGCCC returned a PBM binding z-score of 1.08.

Take AGTCAAAGTTCATCTAGGTGACGTAAGATATGCT: the PBM binding z-score came to 4.96.

CTCGAAAGGTCGGTTGAGGTGAATATACGGATAA: the PBM binding z-score came to 2.79.

Regarding CGTCAAAGTTCAAGGTAACGTATCAGAAAGCAGC, the PBM binding z-score was 3.97.

CAAACTAGGACACAGAGGTCAAAGTCCGTGCGTA came in with a PBM binding z-score of 5.69.

In turn, AGAATGAGGTTATTAAGATCAAGGAATTGCGGTC registered a PBM binding z-score of 3.11.

Turning to TCTGCTAGGTCAACGATGGTCATCTAATCTGCTA, the PBM binding z-score was 2.16.

The sequence GATACAGGGTCAAGGCCTGAGTACGCGTATTGAT displayed a PBM binding z-score of 4.48.

Sequence CCTACTGGGCCATTCAGAGGTCATTGAACATATG showed a PBM binding z-score of 4.16.

Take TCATATGGGTAAACAGGTGAAAGTCCGTAAGTTA: the PBM binding z-score worked out at 0.583.

The sequence TCTCGGAGAACACGAAAGGTCAGAGCTCGACATC displayed a PBM binding z-score of 2.22.

GCTCGGAGGACAAGGTCAGCGCTTTGTCCGTAGA showed a PBM binding z-score of 1.88.

For ACTAGTTGGTCAGATGAGGTCACACACAATTCGG, the PBM binding z-score turned out to be 4.58.

In turn, GGACCGAGGGCAAGTTGATAGCAGAGTTTGATGG gave a PBM binding z-score of 0.844.

For the sequence CCTTACGGGTCACTCCAGGTTAGAGCATCGGAGT, the PBM binding z-score was found to be 3.65.
